Screening results (PubChem BioAssay)
MazEF act: activators of E. coli MazEF toxin-antitoxin RNase. 0.32% of 350,000 active. FAM/BHQ RNA-DNA oligo cleavage fluorescence, 5 h. activation, % at 20 µM. P0AE70. AID 504720; in the data active = activation above about 50%
Target sequence (P0AE70 whole entry, looked up): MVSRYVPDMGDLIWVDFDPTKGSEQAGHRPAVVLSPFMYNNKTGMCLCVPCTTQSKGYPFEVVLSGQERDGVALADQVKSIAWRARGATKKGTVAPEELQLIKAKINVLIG
Anthrax LF inh2: blocks Bacillus anthracis lethal factor protease; multiplex microsphere protease cleavage assay, LF; inhibition, % at 10 µM; 0.12% of 360,000 active; also: plate controls were buffer without enzyme for full effect and enzyme alone for no effect
BoNT F protease: BoNT F light chain protease inhibition; Multiplex microsphere protease cleavage assay, flow cytometry; inhibition, % at 10 µM; 0.22% of 360,000 active; AID 588497; in the data active = inhibition above about 35%, passing the limit was not always enough; inconclusive = no clear call, values can overlap the other calls; also: plate controls were buffer without enzyme for full effect and enzyme alone for no effect
DUSP3 inh: blocks human VHR1 dual specificity phosphatase. P51452. recombinant VHR phosphatase, pNPP absorbance. inhibition, % at 13.3 µM. 0.52% of 290,000 active; in the data active = inhibition above about 50%
Target sequence (P51452 whole entry, looked up): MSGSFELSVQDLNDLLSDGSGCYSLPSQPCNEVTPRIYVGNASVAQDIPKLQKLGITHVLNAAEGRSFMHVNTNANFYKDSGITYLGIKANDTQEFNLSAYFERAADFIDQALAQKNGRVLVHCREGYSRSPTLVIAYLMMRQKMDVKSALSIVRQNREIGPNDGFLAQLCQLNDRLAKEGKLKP
BoNT A protease: blocks Botulinum neurotoxin A light chain protease. multiplex microsphere protease substrate cleavage, flow cytometry. inhibition, % at 10 µM. 0.17% of 360,000 active. AID 588499; also: plate controls were buffer without enzyme for full effect and enzyme alone for no effect
Autofluor counter: compound fluorescence in toxin protease inhibitor counterscreen | compound autofluorescence counterscreen, microsphere flow cytometry; stronger effect = higher value | fluorescence intensity (test concentration not listed) | 3.1% of 360,000 active | AID 624483; in the data active = fluorescence intensity above about 16000; inconclusive = no clear call, values can overlap the other calls
BoNTA LC inh 1: inhibitors of Botulinum neurotoxin A light chain protease. shares compounds with BoNT F protease. multiplex microsphere protease assay, flow cytometry. inhibition, % at 10 µM. 3% of 720 active. AID 602139; in the data active = inhibition above about 32%
BoNTF LC inh 1: BoNT/F light chain protease inhibition; AID 602140; shares compounds with BoNT F protease; inhibition, % at 10 µM; multiplex microsphere protease cleavage assay, flow cytometry; 720 tested, under 10 active; call rule not given here
LF protease CP1: inhibitors of Bacillus anthracis lethal factor protease; shares compounds with BoNT F protease; multiplex microsphere protease cleavage assay, LF; inhibition, % at 10 µM; 720 tested, under 10 active; AID 602142; call rule not given here
An asterisk follows results filed as active; ? = inconclusive; · = no result given. An excerpt weighted towards active compounds, which were near 4.1% of everything screened. Rule as the data show it, unless noted: active = inhibition above about 30%; inconclusive = no clear call, values can overlap the other calls; inactive = below that.

SMILES	MazEF act	Anthrax LF inh2	BoNT F protease	DUSP3 inh	BoNT A protease	Autofluor counter	BoNTA LC inh 1	BoNTF LC inh 1	LF protease CP1
Cc1ccc(-c2cn3cccnc3n2)cc1NC(=O)c1c(-c2ccccc2Cl)noc1C	11.1	-3.9	-1.2	17.4	0.0	10225	·	·	·
Cc1ccc(NC(=O)N/C=C/c2ccco2)c(C)c1	-13.4	1.6	2.2	12.7	2.4	16016	·	·	·
CCOC1=C2[C@@H](CN(S(=O)(=O)c3ccc(C)cc3)[C@H]2c2ccccc2F)[C@H]2C(=O)N(CC)C(=O)[C@H]2C1	·	-1.8	4.0	·	0.2	5822	·	·	·
COc1ccc(C)cc1N(CC(=O)N1CCOCC1)S(C)(=O)=O	6.7	14.0	35.7*	19.3	-3.0	4074	-0.1	0.0	-4.9
O=C(CN1CCOCC1)Nc1ccc(Cl)cn1	9.9	31.7*	22.3	16.7	1.3	?	0.8	-0.7	1.7
Cc1[nH]c(=O)[nH]c(=O)c1S(=O)(=O)Nc1ccc(F)c(Cl)c1	0.8	32.7*	-6.0	-16.2	-1.7	3421	0.5	0.0	1.6
COc1ccccc1C(=O)NC(CCSC)C(=O)NCc1ccccn1 (stereo not drawn)	9.2	2.5	-3.3	·	0.6	4681	·	·	·
COc1ccc(CN2CCN(CC3CC3)CC2CCO)c(C)c1C (stereo not drawn)	2.9	43.2*	-45.9	-7.9	-1.3	4181	-1.1	-2.8	-0.8
O=C(O)C1C2C=CC(C2)C1C(=O)N1CCc2ccccc21 (stereo not drawn)	0.2	5.7	38.6*	20.7	3.6	3667	-2.4	-7.7	-1.1
O=C(O)CS(=O)(=O)CC(=O)NCc1cccc(C(F)(F)F)c1	-4.0	1.6	49.8*	3.0	4.2	2638	0.5	-6.5	-2.4
Cc1nc2ccccc2c(=O)n1NC(=O)c1ccc(Cl)cc1	4.0	-9.1	-22.0	16.5	0.5	3203	·	·	·
Cc1ccc2c(c1)N(CC(=O)N1CCCCC1)C(=O)CO2	3.2	-7.7	4.2	1.8	1.2	3681	·	·	·
O=C(Nc1ccccc1O)c1cccc(S(=O)(=O)Nc2ccccc2O)c1	5.5	3.8	-8.8	·	-0.1	6544	-2.2	-20.8	-2.3
COC(CNC(=O)c1ccc2nc(-c3cccs3)c(-c3cccs3)nc2c1)OC	4.2	25.0	26.2	4.7	44.5*	8849	20.8	1.9	8.2
CCN(CC)C(=O)c1ccc(NS(=O)(=O)c2ccc3[nH]c(=O)[nH]c3c2)cc1	0.8	-3.0	0.1	9.6	-1.3	5870	·	·	·
CC1C(=O)N(Cc2cn(CCC3OCCCO3)nn2)CCS(=O)(=O)N1Cc1ccc(-c2ccc(Cl)cc2)cc1 (stereo not drawn)	20.4	-3.3	-8.8	·	0.2	3447	·	·	·
O=C(Nc1ccc(Nc2ccncc2)cc1)c1ccc([N+](=O)[O-])cc1	-12.3	35.8*	-7.7	31.5	0.7	3510	-1.3	-9.8	-2.1
O=C(Cn1cnc2c(OCc3ccccc3)ncnc21)NCCCc1ccccc1	-2.4	-3.1	-0.8	·	-0.8	3085	·	·	·
COc1cccc(/C=C(/C#N)c2ccc(F)cc2)c1OCc1cccc(C(=O)O)c1	-4.0	2.9	1.2	1.3	0.7	2100	·	·	·
CCOC(=O)CCCCC(=O)c1[nH]c(=O)[nH]c1CSc1nc(C)cc(=O)[nH]1	-9.3	3.9	47.3*	-0.5	7.6	6552	1.2	4.4	-1.9
Cc1ccccc1NS(=O)(=O)c1cccc(C(=O)Nc2cccc(C(=O)O)c2)c1	7.6	4.9	?	-3.8	-1.7	4073	-1.0	-4.1	-0.7
CCCCN(C)C(=O)c1cc2cc3ccc(OC)cc3nc2s1	4.1	-6.6	-4.1	32.6	1.0	3426	0.2	-1.7	-0.4
COc1ccc(S(=O)(=O)Nc2ccccc2C(=O)N2CCCCC2)cc1C	-0.2	3.7	-0.2	-0.2	0.2	5989	·	·	·
CCOC(=O)CCCCC(=O)c1[nH]c(=O)[nH]c1CSc1nc2ccccc2[nH]1	-11.2	0.3	36.5*	-4.8	5.0	7134	-0.4	-5.9	-3.2
O=C1c2ccccc2C(=O)N1CCn1ccnc1	7.1	14.2	40.7*	26.1	0.5	3914	-0.5	0.5	1.1
SMILES	MazEF act	Anthrax LF inh2	BoNT F protease	DUSP3 inh	BoNT A protease	Autofluor counter	BoNTA LC inh 1	BoNTF LC inh 1	LF protease CP1
CCc1cc(CNC(=O)c2ccc3nc(Cc4ccc(OC)c(OC)c4)oc3c2)on1	0.1	-4.0	-8.3	23.3	-4.5	6302	·	·	·
COC(=O)c1ccc(COc2ccc(-c3nn[nH]n3)cc2)cc1	6.3	-28.3	47.3*	25.6	48.8*	4697	-0.1	3.1	-2.2
N#Cc1cccc(C(c2nnnn2C2CCCC2)N2CCCCCC2)c1 (stereo not drawn)	-0.8	-3.4	32.2	23.7	0.4	3317	1.9	2.0	3.1
Cc1ccc(Cc2ccccc2C(=O)O)cc1	8.7	-2.4	-3.2	·	0.1	3679	·	·	·
CC(=O)c1cccc(NC(=O)C(C)OC(=O)CCCN=C2NS(=O)(=O)c3ccccc32)c1 (stereo not drawn)	-12.2	-3.7	-16.0	·	-8.1	7729	·	·	·
NS(=O)(=O)c1cccc(NC(=O)CC(NC(=O)c2ccccc2Cl)c2ccccc2)c1 (stereo not drawn)	-0.2	9.0	34.7*	-8.2	-1.5	3427	0.6	-4.2	-0.8
CC(C)c1cccc(-c2csc(C(O)c3ccco3)n2)c1 (stereo not drawn)	·	-0.3	-8.1	·	-0.7	3064	·	·	·
CCCCOc1ccc(C(=O)CCN2CCOCC2)cc1	0.1	-4.0	5.8	15.5	1.4	4576	2.1	0.0	-0.9
COc1ccc(-c2nnc(OC)c3ccccc23)cc1	5.6	6.9	37.4*	13.6	2.8	4236	-0.1	-2.5	-3.7
CC(NC(=O)CSc1nc2c(c(C(F)(F)F)n1)CCc1ccccc1-2)c1ccccc1 (stereo not drawn)	-2.4	-0.6	3.1	22.0	0.0	3151	·	·	·
CCOc1ccc2nc3cc(NCc4ccc(OC)cc4)ccc3c(N)c2c1	-88.8	-14.0	-164.5	16.5	69.9*	3686	33.3*	-57.8	7.6
COc1ccc(S(=O)(=O)n2nc(-c3cc(OC)c(OC)c(OC)c3)cc2N)cc1OC	4.7	-4.7	-7.0	9.4	-1.1	5689	·	·	·
CCOC(=O)c1ccc(N)cc1	5.8	-2.0	-10.2	·	-0.7	5449	·	·	·
Cc1ccc(S(=O)(=O)Cc2ccc(C(=O)OCc3ccccc3)cc2)cc1	-1.5	-0.3	-3.1	14.5	0.3	2819	·	·	·
O=C1CC(N2CCN(c3ccc(Cl)cc3)CC2)C(=O)N1c1ccc(F)cc1 (stereo not drawn)	4.4	-3.3	56.5*	0.3	2.6	3880	-1.5	1.1	-3.0
Cc1c(C(=O)NNC(=O)c2csc(N3CCOCC3)n2)oc2ccc(Br)cc12	2.2	2.9	-0.1	·	-0.1	3833	·	·	·
